{"source": "the supplement of paper PMC10338343", "note": "± gives the standard deviation."}
{"system": "MILI (PIWIL2) piRISC loaded with piRNA #1 (26 nt)", "experiment": "pre-steady-state target cleavage rate (min^-1); guide: piRNA #1 5'p-UGAGGUAGUAGGUUGUAUAGUAUCCA; MIWI and MILI are mouse PIWI proteins and EfPiwi is from a freshwater sponge; tags in brackets are library labels; higher = faster piRNA-guided slicing of the target", "settings": "auxiliary factor: 500 nM mouse GTSF1", "experimental": "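Cleave-'n-Seq: a library of target RNAs (target site embedded in constant flanks, ACAGCATTCCGCGTTAGTGATATCCG... 5' flank; DNA-blocked outside the site) at 0.1 nM was incubated with 1 nM active mouse MILI or MIWI piRISC (synthetic 5'-monophosphorylated piRNA guide) with or without 500 nM mouse GTSF1 at 33 °C for 1 min to 16 h. Uncleaved targets were sequenced and normalised to non-target controls, and the pooled three trials were fitted to a burst-and-steady-state model to give the pre-steady-state cleavage rate (min^-1; k3 is constrained to at most 1e-4). Sequence is the target site only; target names encode pairing extent (gX:gY) and contiguous / 1-mismatch / 2-mismatch / bulge geometry. Fits with R² ≤ 0 are excluded.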"}
{"sequence": "GGAGACCUAACUAAACAACCUACUACCUGA", "pre-steady-state target cleavage rate": "0.0558 ± 0.021"}
{"sequence": "GGAGACCUAAGUAAACAACCUACUACCUCA", "pre-steady-state target cleavage rate": "0.0128 ± 0.0033"}
{"sequence": "GGAGACCUUACUAUACAACCUAUCUACCUCA", "pre-steady-state target cleavage rate": "0.0976 ± 0.011"}
{"sequence": "GGAGACCUAUGUAUACAACCUACUAUCCUCA", "pre-steady-state target cleavage rate": "0.0887 ± 0.011"}
{"sequence": "GGAGACCUUACUAUAACAACCUACUACCUCA", "pre-steady-state target cleavage rate": "0.134 ± 0.013"}
{"sequence": "GGAGACCUAACUAUACAACCGUACUACCUCA", "pre-steady-state target cleavage rate": "0.00506 ± 0.005"}
{"sequence": "GGAGACCAAACUAUACAACCUACUACCUCA", "pre-steady-state target cleavage rate": "0.131 ± 0.036"}
{"sequence": "GGAGACCUAUGAUAAGCAACCUACUACCUCA", "pre-steady-state target cleavage rate": "0.00516 ± 0.0031"}
{"sequence": "GGAGUGGAUUCUAUACAAGCUACUACCUCA", "pre-steady-state target cleavage rate": "0.228 ± 0.013"}
{"sequence": "GGAGACCUAUGAUAUGAACGUUCUACCUCA", "pre-steady-state target cleavage rate": "< 0.0001"}
{"sequence": "GGAGUGGAUACUAAUCAACCUACUACCUCA", "pre-steady-state target cleavage rate": "0.144 ± 0.01"}
{"sequence": "GGAGACCAUAGUAUACAACCUACAACCUCA", "pre-steady-state target cleavage rate": "0.129 ± 0.017"}
{"sequence": "GGAGACGUAUCUAUACAACCUACUACCUCA", "pre-steady-state target cleavage rate": "0.156 ± 0.015"}
{"sequence": "GGAGACGAUACUAUACAACCUAGUACCACA", "pre-steady-state target cleavage rate": "0.00571 ± 0.0053"}
{"sequence": "GGAGACGAUACUAUACAACCUACUACCGCA", "pre-steady-state target cleavage rate": "0.161 ± 0.021"}
{"sequence": "GGAGACCAUACUAUACAACGUACAACCUCA", "pre-steady-state target cleavage rate": "0.0214 ± 0.0035"}
{"sequence": "GGAGACCAUACAUACAACCUACUACCUCA", "pre-steady-state target cleavage rate": "0.119 ± 0.023"}
{"sequence": "GGAGACCUAUGUUAACAACCUACUACCUCA", "pre-steady-state target cleavage rate": "0.0234 ± 0.0048"}
{"sequence": "GGAGACCUAUGUAAACAACCUUCUACCUCA", "pre-steady-state target cleavage rate": "0.00363 ± 0.0033"}
{"sequence": "GGAGUGGAUACUAUAGAACCAACUACCUCA", "pre-steady-state target cleavage rate": "0.00293 ± 0.0022"}
{"sequence": "GGAGACCUUACUAUUCAACCUUCUACCUCA", "pre-steady-state target cleavage rate": "0.00471 ± 0.0024"}
{"sequence": "GGAGACCUUUCUAUACAACCUAGUACCUCA", "pre-steady-state target cleavage rate": "0.0267 ± 0.0078"}
{"sequence": "GGAGACCUAUGAUAUCAACCUACUUACCUCA", "pre-steady-state target cleavage rate": "0.00342 ± 0.0024"}
{"sequence": "GGAGACCUAACUAUACAACCUACUACCAUCA", "pre-steady-state target cleavage rate": "0.261 ± 0.038"}
{"sequence": "GGAGACCUAUGAAUACAACCUACUACCUCC [g2:g18:cont:t1C]", "pre-steady-state target cleavage rate": "0.0111 ± 0.0027"}
{"sequence": "GGAGACGAUACUAAACAACCUUCUACCUCA", "pre-steady-state target cleavage rate": "0.00978 ± 0.003"}
{"sequence": "GGAGACCAUACAAUACAACCUACUACCUCA", "pre-steady-state target cleavage rate": "0.189 ± 0.023"}
{"sequence": "GGAGACCUUACUAUACAACCUACUACCUCCA", "pre-steady-state target cleavage rate": "0.133 ± 0.014"}
{"sequence": "GGAGACCUAUGUAUACUACCUACUACGUCA", "pre-steady-state target cleavage rate": "0.0155 ± 0.0032"}
{"sequence": "GGAGACGAUUGAAUACAACCUACUACCUCA", "pre-steady-state target cleavage rate": "0.00898 ± 0.0022"}
{"sequence": "GGAGACCUAUGAAUACUACCUACUUCCUCA", "pre-steady-state target cleavage rate": "0.0037 ± 0.0024"}
{"sequence": "GGAGACCUAUCUAAACAACCUAGUACCUCA", "pre-steady-state target cleavage rate": "0.0109 ± 0.0036"}
{"sequence": "GGAGUGGAUACUAAACAACCUUCUACCUCA", "pre-steady-state target cleavage rate": "0.00905 ± 0.0025"}
{"sequence": "GGAGAGGAUACUAUACAACCUACUACCUCC [g2:g25:cont:t1C]", "pre-steady-state target cleavage rate": "0.146 ± 0.013"}
{"sequence": "GGAGACCUAUCUAUACUUCCUACUACCUCA", "pre-steady-state target cleavage rate": "0.054 ± 0.013"}
{"sequence": "GGAGACCUAUCUAUAACAACCUACUACCUCA", "pre-steady-state target cleavage rate": "0.0615 ± 0.012"}
{"sequence": "GGAGACCUAUGAUAUGUUCCUACUAGGUCA", "pre-steady-state target cleavage rate": "< 0.0001"}
{"sequence": "GGAGAGGAUACUAUACAACCUAACUACCUCA", "pre-steady-state target cleavage rate": "0.0231 ± 0.0035"}
{"sequence": "GGAGUGGAUACUUUACAACCUACAACCUCA", "pre-steady-state target cleavage rate": "0.0647 ± 0.0091"}
{"sequence": "GGAGUGGAUACUAUACAACCUACUACCGUCA", "pre-steady-state target cleavage rate": "0.0282 ± 0.006"}
